HT1080 IDH1KD tx – HT-1080 IDH1 knockdown cell toxicity (counter line); Potency, µM (titrated, usually from 46.1 µM), hits mostly cytotoxic; hit rate 2% among 360,000; HT-1080 IDH1 knockdown viability, ATP luminescence, 48 h
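Cytotoxicity counter-line: IDH1KD HT-1080, 48 h, CellTiter-Glo. Curves classed by r2, magnitude and activity.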
HT1080-NT tox – kills 2HG-producing HT-1080-NT fibrosarcoma cells; Potency, µM (series often up to 46.1 µM), usual class: cytotoxic; HT-1080-NT fibrosarcoma viability, CellTiter-Glo ATP luminescence, 48 h; hit rate 1.6% among 360,000;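 further: NT is the 2HG producing partner of a matched IDH1 knockdown line; nearly all actives have a fitted effect of over 55% in size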
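Fibrosarcoma NT cells, 750 per well in 5% FBS RPMI, were exposed to compound for 48 hours. Viability: CellTiter-Glo luminescence.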
DT40 TDP1 no CPT – qHTS for Inhibitors of human tyrosyl-DNA phosphodiesterase 1 (TDP1): qHTS in cells in absence of CPT | Potency, µM (titrated, usually from 46.2 µM), usual class: inhibitors | DT40 Tdp1-/- hTDP1 cells, no CPT, ATP luminescence, 48 h | hit rate 15% among 420,000; further: nearly all actives have a fitted effect of over 55% in size
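A cellular qHTS used chicken DT40 cells lacking endogenous Tdp1 but carrying stably transfected human TDP1. Compounds were applied without camptothecin, and cell growth kinetics were judged by ATP-dependent luminescence after ≥48 hr.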
TDP1 cell CPT – DT40-hTDP1 cell growth loss with CPT; AID 686979; chicken DT40 Tdp1-/-;hTDP1 cells + 20 nM CPT, ATP luminescence, 48 h; hit rate 12% among 420,000; Potency, µM (series often up to 46.2 µM), usual class: inhibitors; further: nearly all actives have a fitted effect of over 55% in size
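Chicken DT40 Tdp1-/- cells stably complemented with human TDP1 were seeded at 400 cells/well in medium containing 20 nM camptothecin, exposed to pin-transferred compounds, and grown at 37 °C for at least 48 hr. Viability was read as ATP luminescence.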
IL-1B inflam inh – inhibitors of inflammasome signaling (IL-1 beta secretion); THP-1 LPS/ATP IL-1B secretion, AlphaLISA, 16 h; active compounds read low; activity change, % at 57.5 µM; hit rate 4.7% among 360,000; AID 743279; in the data active means activity change below about -50%; inconclusive means mostly about -30% to -49%
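THP-1 cells pretreated 1 hr with compounds (up to 57.5 uM final), then stimulated with LPS (250 ng/mL final) plus ATP (1.25 mM final); secreted IL-1B measured by AlphaLISA after 16 hr, decreased signal indicating inhibition.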
A number is an active result; [ ] = remark or other dose. Hits are enriched below; roughly 19% of the tested compounds scored in any of these assays. Unless noted, the call rests on the fitted dose curve; in most records, active means well fitted curve in the direction sought with a large enough effect; inconclusive means small, poorly fitted or top-dose-only effect, or another doubt; inactive means no such curve, though single readings can be large; an effect the other way counts as inactive or inconclusive.

CCCCn1c(=O)[nH]c(=O)c2c1nc(-c1ccccn1)n2CC was read as HT1080 IDH1KD tx inactive, HT1080-NT tox inactive, DT40 TDP1 no CPT inactive, TDP1 cell CPT inactive and IL-1B inflam inh inactive.
Screening Cn1c(=O)c2c(nc(N3CCN(Cc4ccccc4)CC3)n2CC(=O)c2ccccc2)n(C)c1=O returned HT1080 IDH1KD tx inactive, HT1080-NT tox inactive, DT40 TDP1 no CPT inactive, TDP1 cell CPT inactive and IL-1B inflam inh inactive.
For Cn1c(N)c(C(=O)CCl)c(=O)n(C)c1=O the results were HT1080 IDH1KD tx inactive, HT1080-NT tox inactive, DT40 TDP1 no CPT inconclusive, TDP1 cell CPT 7.3µM and IL-1B inflam inh inconclusive.
`C[C@H](CCC(=O)NCC(=O)O)C1CC[C@H]2[C@H]3C(C[C@H](O)[C@]12C)[C@@]1(C)CC[C@@H](O)C[C@H]1C[C@H]3O` (some centres not stated) gave DT40 TDP1 no CPT inactive and TDP1 cell CPT inactive.
For CCC1CCCCN1CCCNC(=O)C1CCN(Cc2nc(-c3ccc(Cl)cc3)oc2C)CC1 (configuration not stated) the results were HT1080 IDH1KD tx inconclusive, HT1080-NT tox 18µM, DT40 TDP1 no CPT 2.6µM, TDP1 cell CPT 3.7µM and IL-1B inflam inh -90.
Screening Cc1ccc(S(=O)(=O)N2c3ccccc3OCC2c2ccccc2)cc1 (configuration not stated) returned HT1080 IDH1KD tx inconclusive, HT1080-NT tox inconclusive, DT40 TDP1 no CPT 16µM, TDP1 cell CPT 29µM and IL-1B inflam inh inactive.
CC(=O)c1cc2ccccc2c2ccccc12 was read as DT40 TDP1 no CPT inactive and TDP1 cell CPT inactive.
Cc1occc1C(=O)N/N=C/C=C\c1ccccc1[N+](=O)[O-] was read as HT1080 IDH1KD tx inactive, HT1080-NT tox inactive, DT40 TDP1 no CPT inactive, TDP1 cell CPT inconclusive and IL-1B inflam inh inactive.
CCc1ccc(NS(=O)(=O)c2ccc3[nH]cc(C(=O)NCCc4ccccc4)c(=O)c3c2)cc1 was read as DT40 TDP1 no CPT inactive and TDP1 cell CPT inactive.
For COc1ccc(C2c3ccc(O)cc3Oc3ncn(Cc4ccco4)c(=N)c32)cc1 (configuration not stated) the results were HT1080 IDH1KD tx inactive, HT1080-NT tox inactive, DT40 TDP1 no CPT 21µM, TDP1 cell CPT 12µM and IL-1B inflam inh inconclusive.
Cc1ccc(N2CCN(C3=NC(=O)/C(=C\c4cn[nH]c4-c4ccccc4)S3)CC2)cc1 was read as HT1080 IDH1KD tx inactive, HT1080-NT tox inactive, DT40 TDP1 no CPT 21µM, TDP1 cell CPT inconclusive and IL-1B inflam inh inconclusive.
COc1ccc(C(=O)Cc2nnc(C)s2)cc1 was read as HT1080 IDH1KD tx inactive, HT1080-NT tox inactive, DT40 TDP1 no CPT inactive, TDP1 cell CPT inactive and IL-1B inflam inh inactive.
`CC1Cc2nc(SCC(=O)NC3CCCCC3)n(C)c(=O)c2S1` (configuration not stated) gave HT1080 IDH1KD tx inactive, HT1080-NT tox inactive, DT40 TDP1 no CPT inactive, TDP1 cell CPT inactive and IL-1B inflam inh inactive.
`C/C(=N\NC(=O)c1ccc(N/N=C(\C)c2ccncc2)cc1)c1ccncc1` gave HT1080 IDH1KD tx inactive, HT1080-NT tox inactive, DT40 TDP1 no CPT 21µM, TDP1 cell CPT inconclusive and IL-1B inflam inh -82.
`Cc1ccc(S(=O)(=O)NC(CC(C)C)C(=O)Nc2ccncc2)cc1` (configuration not stated) gave HT1080 IDH1KD tx inactive, HT1080-NT tox inactive, DT40 TDP1 no CPT inconclusive, TDP1 cell CPT inconclusive and IL-1B inflam inh inactive.
For Fc1ccccc1N1CCN(c2ncnc3onc(-c4ccc(Cl)cc4)c23)CC1 the results were DT40 TDP1 no CPT 21µM and TDP1 cell CPT inactive.
COc1ccccc1NS(=O)(=O)c1cc(NC(=O)C(C)(C)C)ccc1N1CCOCC1 was read as HT1080 IDH1KD tx inactive, HT1080-NT tox inactive, DT40 TDP1 no CPT inactive, TDP1 cell CPT inconclusive and IL-1B inflam inh inactive.
Screening O=C(NCc1ccc(Cl)c(Cl)c1)c1cc(C2CCCCN2C(=O)c2cccs2)on1 (configuration not stated) returned HT1080 IDH1KD tx inactive, HT1080-NT tox inactive, DT40 TDP1 no CPT 20.6µM, TDP1 cell CPT 14.6µM and IL-1B inflam inh inactive.
Screening COc1ccc2c(c1)c(=O)c(C(=O)c1ccc(C)cc1)cn2CC(=O)Nc1ccc(F)cc1 returned HT1080 IDH1KD tx inactive, HT1080-NT tox inactive, DT40 TDP1 no CPT 16µM, TDP1 cell CPT inconclusive and IL-1B inflam inh inactive.
COc1ccc(-c2cc(C3CCN(c4ccc(C(C)=O)cc4[N+](=O)[O-])CC3)[nH]n2)cc1 was read as HT1080 IDH1KD tx inconclusive, HT1080-NT tox inconclusive, DT40 TDP1 no CPT 5.17µM, TDP1 cell CPT 5.8µM and IL-1B inflam inh -71.2.
